Records with an inconclusive call do not appear. Unmarked numbers belong to inactive results. Calls follow the shape of the dose curve; as a rule, active = well fitted activation curve with a large enough effect in the repeat runs; inconclusive = weak or mixed curves; inactive = no such curve, though single readings can be large or run the other way.
test: qHTS assay to identify small molecule agonists of the estrogen related receptor signaling pathway with the pleiotropic PPARgamma coactivator (PGC) (AID 1224823); conditions: ERR/PGC reporter cell line, luciferase agonist mode; series mostly up to 46.1 µM; activation: at the top concentration
Method in brief: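 In this quantitative high-throughput screen, an 18 h, 37 C treatment of PGC/ERR cells with compounds in DMSO preceded a One-Glo luminescence read taken after 30 min at room temperature.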
% is scaled to controls: 0 for no effect and ±100 for the full control effect.

In order of falling “activation” value:
1. CC(C)Cn1c(=O)n(C)c(=O)c2[nH]cnc21  14.3%
2. C=CC[C@H](N)C(=O)O  12.3%
3. Nc1nc2ccc(Cl)cc2n2c(-c3ccccc3)nnc12  10.2%
4. O=C(O)c1cc2cc(Cc3cccnc3)ccc2o1  6.64%
5. N=c1ccn2c(n1)O[C@H]1C(O)[C@@H](CO)O[C@H]12 (some centres undefined)  6.55%
6. C[C@@H](NCCc1ccc(O)cc1)[C@@H](O)c1ccc(O)cc1  6.38%
7. O=C(O)CCCC[C@@H]1CCSS1  5.85%
8. CN(C)C(N)=NCCC[C@H](N)C(=O)O  3.33%
9. N[C@H](CO)C(=O)O  1.97%
10. N[C@@H](CC(=O)O)C(=O)O  1.38%
11. CN1CC(O)C(O)C(O)C1CO (centres undefined)  0.78%
12. Nc1ncnc2c1ncn2C1CCCO1 (centres undefined)  -1.28%
13. O=c1cc(-c2ccccc2)oc2c(O)c(O)ccc12  -4.99%
14. COc1ccccc1CNCCCCCCNCCCCCCCCNCCCCCCNCc1ccccc1OC  -5.04%
15. NCCCS(=O)(=O)O  -5.37%
16. COC(=O)[C@H]1[C@H]2C[C@H]3c4[nH]c5ccccc5c4CCN3C[C@H]2CC[C@@H]1O  -7.42%
17. COc1cc(CC(=O)O)ccc1O  -7.66%
18. CNCCNS(=O)(=O)c1cccc2cnccc12  -17.2%
19. CCN(CC)CCCCNc1ncc2cc(-c3c(Cl)cccc3Cl)c(NC(=O)NC(C)(C)C)nc2n1  -19.6%
